# Laboratory results reported in the supplement of paper PMC8728848.
# Many of the other results were omitted from the sample, so the strongest signals are more common in it than they were.
# Tests used:
# Assay in all cases: glycan array binding signal (z-score within array); higher = stronger binding
# Conditions in all cases: glycan notation: IUPAC condensed, linker removed
# [1] = target: Gal3S(b1-4)GlcNAc
# Outline: (§1)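 Glycan array data were curated from 3228 arrays in the Consortium for Functional Glycomics database and kept only where the protein sequence was available. Glycan names were converted to IUPAC-condensed notation, and columns mapping to the same glycan were averaged. The binding signal is a within-array Z-score, averaged across arrays of the same protein sequence at different concentrations or buffers and across linkers. Negative Z-scores can be read as non-binding.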
# [2] = target: Gal3S(b1-4)[Fuc(a1-3)]Glc6S
# Outline: as §1
# [3] = target: Gal3S(b1-4)[Fuc(a1-3)]GlcNAc
# Outline: as §1
# [4] = target: Gal6S(b1-4)GlcNAc6S
# Outline: as §1
# [5] = target: GalNAc(a1-3)GalNAc
# Outline: as §1
# [6] = target: GalNAc(b1-3)Gal(a1-4)Gal(b1-4)GlcNAc(b1-3)Gal(b1-4)Glc
# Outline: as §1
# [7] = target: GalNAc(b1-3)Gal(a1-6)Gal(b1-4)Glc
# Outline: as §1
# [8] = target: GalNAc3S(b1-4)GlcNAc3S
# Outline: as §1
# [9] = target: Glc(a1-4)Glc
# Outline: as §1
# [10] = target: GlcNAc(a1-4)Gal(b1-4)GlcNAc(b1-3)Gal(b1-4)[Fuc(a1-3)]GlcNAc(b1-3)Gal(b1-4)[Fuc(a1-3)]GlcNAc
# Outline: as §1
# [11] = target: GlcNAc(b1-3)Gal(b1-4)GlcNAc(b1-3)Gal(b1-4)GlcNAc(b1-2)Man(a1-3)[GlcNAc(b1-3)Gal(b1-4)GlcNAc(b1-3)Gal(b1-4)GlcNAc(b1-2)Man(a1-6)]Man(b1-4)GlcNAc(b1-4)GlcNAc
# Outline: as §1
# [12] = target: GlcNAc(b1-3)Gal(b1-4)GlcNAc(b1-3)Gal(b1-4)GlcNAc(b1-3)Gal(b1-4)GlcNAc(b1-2)Man(a1-3)[GlcNAc(b1-3)Gal(b1-4)GlcNAc(b1-3)Gal(b1-4)GlcNAc(b1-3)Gal(b1-4)GlcNAc(b1-2)Man(a1-6)]Man(b1-4)GlcNAc(b1-4)GlcNAc
# Outline: as §1
# [13] = target: GlcNAc(b1-4)[GlcNAc(b1-6)]GalNAc
# Outline: as §1
# [14] = target: Kdn(a2-6)Gal(b1-4)GlcNAc
# Outline: as §1
# [15] = target: Man(a1-2)Man(a1-3)[Man(a1-2)Man(a1-6)]Man(a1-6)[Man(a1-2)Man(a1-2)Man(a1-3)]Man
# Outline: as §1
# [16] = target: Man(a1-2)Man(a1-3)[Man(a1-2)Man(a1-6)]Man(a1-6)[Man(a1-2)Man(a1-2)Man(a1-3)]Man(b1-4)GlcNAc(b1-4)GlcNAc
# Outline: as §1
# [17] = target: Man(a1-2)Man(a1-6)[Man(a1-3)]Man(a1-6)[Man(a1-2)Man(a1-2)Man(a1-3)]Man
# Outline: as §1
# [18] = target: Neu5Ac(a2-3)Gal(b1-3)GlcNAc(b1-2)Man
# Outline: as §1
# [19] = target: Neu5Ac(a2-3)Gal(b1-3)GlcNAc(b1-6)GalNAc
# Outline: as §1
# [20] = target: Neu5Ac(a2-3)Gal(b1-3)[Fuc(a1-4)]GlcNAc
# Outline: as §1
# [21] = target: Neu5Ac(a2-3)Gal(b1-3)[GlcNAc(b1-6)]GalNAc
# Outline: as §1
# [22] = target: Neu5Ac(a2-3)Gal(b1-3)[Neu5Ac(a2-6)]GlcNAc(b1-3)[Fuc(a1-3)[Gal(b1-4)]GlcNAc(b1-6)]Gal(b1-4)Glc
# Outline: as §1
# [23] = target: Neu5Ac(a2-3)Gal(b1-4)GlcNAc(b1-3)Gal(b1-4)GlcNAc(b1-3)Gal(b1-4)GlcNAc(b1-2)Man(a1-3)[Neu5Ac(a2-3)Gal(b1-4)GlcNAc(b1-3)Gal(b1-4)GlcNAc(b1-3)Gal(b1-4)GlcNAc(b1-2)Man(a1-6)]GalNAc
# Outline: as §1
# [24] = target: Neu5Ac(a2-3)Gal(b1-4)[Fuc(a1-3)]GlcNAc(b1-3)Gal(b1-4)[Fuc(a1-3)]GlcNAc(b1-3)Gal(b1-4)[Fuc(a1-3)]GlcNAc
# Outline: as §1
# [25] = target: Neu5Ac(a2-3)Gal(b1-4)[Fuc(a1-3)]GlcNAc(b1-3)GalNAc
# Outline: as §1
# [26] = target: Neu5Ac(a2-6)Gal(b1-4)Glc
# Outline: as §1
# [27] = target: Neu5Ac(a2-6)Gal(b1-4)GlcNAc(b1-2)Man(a1-3)[Man(a1-6)]Man(b1-4)GlcNAc(b1-4)GlcNAc
# Outline: as §1
# [28] = target: Neu5Ac(a2-6)Gal(b1-4)GlcNAc(b1-3)Gal(b1-4)GlcNAc
# Outline: as §1
# [29] = target: Neu5Ac(a2-6)Gal(b1-4)GlcNAc(b1-3)Gal(b1-4)GlcNAc(b1-3)Gal(b1-4)GlcNAc
# Outline: as §1
# [30] = target: Neu5Ac(a2-6)Gal(b1-4)GlcNAc(b1-3)[Neu5Ac(a2-6)Gal(b1-4)GlcNAc(b1-6)]GalNAc
# Outline: as §1
# [31] = target: Neu5Ac(a2-6)Gal(b1-4)GlcNAc(b1-6)[Gal(b1-3)GlcNAc(b1-3)]Gal(b1-4)Glc
# Outline: as §1
# [32] = target: Neu5Ac(a2-6)GlcNAc(b1-4)GlcNAc
# Outline: as §1
# [33] = target: Neu5Ac(a2-8)Neu5Ac(a2-3)[GalNAc(b1-4)]Gal(b1-4)Glc
# Outline: as §1
# [34] = target: Neu5Gc(a2-3)Gal(b1-4)Glc
# Outline: as §1
binder,measurement,setting,value
EUL D1A second (Oryza sativa) (protein) GAATACTIGGVPVHTVRVFSAAGEDYCLTVRNGTACLAPKNPRDDYQHWIKDMRHSNKIRDEEGYPAFALVNKVTGEAIKHSTGQGHPVKLVPYNPEYQDESVLWTESKDVGKGFRCIRMVNNIYLNFDAFHGDKDHGGIHDGTEIVLWKWCEGDNQRWKILPWILEQKLISEEDLNSAVDHHHHHH,glycan array binding signal (z-score),[1],0.255
same,glycan array binding signal (z-score),[2],2.74
same,glycan array binding signal (z-score),[3],2.4
same,glycan array binding signal (z-score),[4],0.99
same,glycan array binding signal (z-score),[5],-0.302
same,glycan array binding signal (z-score),[6],-0.809
same,glycan array binding signal (z-score),[7],-0.495
same,glycan array binding signal (z-score),[8],-0.9
same,glycan array binding signal (z-score),[9],0.317
same,glycan array binding signal (z-score),[10],2.44
same,glycan array binding signal (z-score),[11],0.61
same,glycan array binding signal (z-score),[12],0.539
same,glycan array binding signal (z-score),[13],-0.443
same,glycan array binding signal (z-score),[14],-1.38
same,glycan array binding signal (z-score),[15],-0.985
same,glycan array binding signal (z-score),[16],1.93
same,glycan array binding signal (z-score),[17],0.706
same,glycan array binding signal (z-score),[18],3.06
same,glycan array binding signal (z-score),[19],-0.587
same,glycan array binding signal (z-score),[20],0.596
same,glycan array binding signal (z-score),[21],0.412
same,glycan array binding signal (z-score),[22],1.26
same,glycan array binding signal (z-score),[23],3.53
same,glycan array binding signal (z-score),[24],-0.112
same,glycan array binding signal (z-score),[25],2.61
same,glycan array binding signal (z-score),[26],0.113
same,glycan array binding signal (z-score),[27],0.117
same,glycan array binding signal (z-score),[28],0.827
same,glycan array binding signal (z-score),[29],-2.05
same,glycan array binding signal (z-score),[30],2.81
same,glycan array binding signal (z-score),[31],0.242
same,glycan array binding signal (z-score),[32],-0.238
same,glycan array binding signal (z-score),[33],0.083
same,glycan array binding signal (z-score),[34],0.509
